Compound activity deposited in PubChem BioAssay by National Center for Advancing Translational Sciences (NCATS).
RORgamma inh: blocks mouse ROR gamma transcriptional activity; Potency, µM (titrated, usually from 53.6 µM), for the others: at the highest dose activity change, negative = inhibition, most hits filed as inhibitors; P51450; AID 2551; Drosophila S2 Gal4-RORgamma UAS-luciferase reporter, 20 h; 5.4% of 310,000 active; also: potency is read from the fitted curve at half-maximal effect; nearly all actives have a fitted effect of over 60% in size
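Read-out: Photinus luciferase luminescence; inhibitors lower reporter signal. Insect Schneider cells with Gal4-ROR gamma fusion under metallothionein promoter, UAS reporter; 700 uM final copper sulfate induction, 20 hr, ambient temperature.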
TSHR antag: antagonists of human thyroid stimulating hormone receptor | P16473 | TSHR-expressing cells, TSH-stimulated cAMP HTRF, 2 h; hits give low values | activity change, negative = inhibition, % at 11.5 µM | 0.2% of 330,000 active | AID 504810;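 active = activity change below a set negative limit, meaning inhibition stronger than a set level, cut at about -70% in these data; inconclusive = activity change between two set negative limits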
Target sequence (P16473 whole entry, looked up): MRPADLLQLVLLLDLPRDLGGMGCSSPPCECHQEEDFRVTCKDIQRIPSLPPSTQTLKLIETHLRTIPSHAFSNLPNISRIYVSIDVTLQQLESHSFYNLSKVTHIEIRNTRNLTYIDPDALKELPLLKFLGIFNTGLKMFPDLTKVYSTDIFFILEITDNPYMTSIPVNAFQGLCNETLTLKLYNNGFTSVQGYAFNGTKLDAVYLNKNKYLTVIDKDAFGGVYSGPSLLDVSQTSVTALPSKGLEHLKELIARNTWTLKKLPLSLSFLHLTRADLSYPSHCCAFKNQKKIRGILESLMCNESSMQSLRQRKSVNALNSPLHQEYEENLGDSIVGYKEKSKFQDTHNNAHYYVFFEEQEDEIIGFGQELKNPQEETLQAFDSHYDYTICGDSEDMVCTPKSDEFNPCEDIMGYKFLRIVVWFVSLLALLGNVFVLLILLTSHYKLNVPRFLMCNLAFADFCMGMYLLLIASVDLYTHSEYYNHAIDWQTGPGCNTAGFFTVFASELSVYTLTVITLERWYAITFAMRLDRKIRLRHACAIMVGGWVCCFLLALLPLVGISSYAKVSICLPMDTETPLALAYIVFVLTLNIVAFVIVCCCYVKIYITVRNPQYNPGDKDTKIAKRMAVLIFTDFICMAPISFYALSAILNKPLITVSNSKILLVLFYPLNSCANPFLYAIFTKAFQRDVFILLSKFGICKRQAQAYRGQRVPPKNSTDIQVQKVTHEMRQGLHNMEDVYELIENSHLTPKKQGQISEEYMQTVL
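Freshly harvested TSHR cells receive pin-tooled compound, then EC80 TSH at 4nM final. After 2 hours at 37 deg C, antibody in lysis buffer and cAMP-d2 are added; 30 minutes at ambient temperature precede the HTRF read.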
FBPA coupling cs: coupling enzyme interference in Giardia aldolase counter-screen. 0.67% of 290,000 active. activity change, negative = inhibition, % at 58.2 µM, hits read low. coupling enzyme system counterscreen, AmpLite Red fluorescence; in the data active = activity change below about -30%
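Final compound at 57.5 uM, incubated 10 min at RT with coupling enzyme reagent (glyceraldehyde-3-phosphate), then 20 min with substrate and AmpLite Red detection. Fluorescence read at 525/598 nm; tests interference with the coupling assay, not aldolase inhibition.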
ELG1 DNA repair: inhibitors of ELG1-dependent DNA repair in HEK293T cells; HEK293T ELG1-luciferase reporter, luminescence, 16 h; DNA damage induced by 5-fluorouridine; Potency, µM (series often up to 46.1 µM), inactives show at the top dose activity change, negative = inhibition, hits mostly inhibitors; 2.3% of 330,000 active; AID 504467; also: potency is read from the fitted curve at half-maximal effect; nearly all actives have a fitted effect of over 55% in size
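5-Fluorouridine DNA damage + compound/DMSO, 2,000 cells/well, 16 h, 37 °C/5% CO2. ONE-Glo, 30 min RT, luminescence. Readout = decrease in reporter signal.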
Gal4-VP16 FLuc: inhibits Gal4-VP16 luciferase reporter, ROR gamma counter-screen; Drosophila S2 Gal4-VP16 UAS-luciferase, luminescence, 20 h; AID 2546; Potency, µM (titrated, usually from 53.6 µM), inactives show at the highest dose activity, negative = inhibition, most hits filed as inhibitors; 3.5% of 310,000 active;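 also: Gal4-VP16 expression switched on by copper sulfate through the metallothionein promoter; potency is read from the fitted curve at half-maximal effect; nearly all actives have a fitted effect of over 50% in size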
* marks the source's active call; other numbers are inactive results; ? = inconclusive; . = no result given; [ ] = remark or other dose. A selection: hits, their analogues and other compounds. The true share with any hit is near 8%. Unless noted, calls follow the shape of the dose curve; as a rule, active = well fitted curve in the direction sought with a large enough effect; inconclusive = small, poorly fitted or top-dose-only effect, or another doubt; inactive = no such curve, though single readings can be large; an effect the other way counts as inactive or inconclusive. % is scaled to controls: 0 for no effect and ±100 for the full control effect.

SMILES	RORgamma inh	TSHR antag	FBPA coupling cs	ELG1 DNA repair	Gal4-VP16 FLuc
CCCCC[C@H](O)/C=C/[C@H]1CCC(=O)[C@@H]1CCCCCCC(=O)N1CCCCC1CO (stereo not given in full)	0.0%	-4.3	5.6	?	-8.6%
CCN(C(=O)CSc1nnc(SC)s1)c1c(N)n(Cc2ccccc2)c(=O)[nH]c1=O	.	6.0	.	1.3%	.
Cc1nnn(C23C[C@@H]4C[C@@H](CC(C(=O)N5CCN(c6ccccc6)CC5)(C4)C2)C3)n1	-9.3%	1.9	6.9	23.1µM*	-0.3%
O=C(COc1ccccc1[N+](=O)[O-])Nc1ccc(NC(=O)c2cc3ccccc3o2)cc1	?	-0.8	-0.2	-7.6%	?
O=C(CC(Nc1ccc(Cl)cc1)C(=O)O)c1ccccc1 (stereo not given)	5.01µM*	-5.0	-0.4	?	5.01µM*
Cn1c(C(=O)N2CCOCC2)cc2c(=O)n3ccccc3nc21	-18.4%	-12.8	.	4.0%	9.9%
Nc1ccc(C(=O)N2N=C(c3ccccc3)CC2(O)C(F)(F)F)cc1 (stereo not given)	10µM*	1.7	0.8	-0.6%	-17.7%
O=C(N/N=C/c1cn(-c2ccccc2)nc1-c1ccc(F)cc1)c1ccc(Br)o1	1.78µM*	3.9	2.1	?	2.51µM*
CCc1cc2c(=O)[nH]c(-c3ccccn3)nc2s1	?	19.6	-15.5	?	25.1µM*
Cc1ccc(/C=N/n2c(-c3cccnc3)n[nH]c2=S)s1	7.08µM*	22.3	8.7	21.6%	?
CC(=O)O[C@H]1C[C@@]2(C)[C@H](C[C@@H](O)[C@H]3[C@@]4(C)CC[C@@H](O)[C@@H](C)[C@H]4CC[C@@]32C)C1=C(CCC=C(C)C)C(=O)O	13.5%[16.9 µM]	.	-0.2	.	-0.4%[17 µM]
C/C(=N\NC(=O)CCCCCNC(=O)c1ccccc1)c1ccccc1O	5.01µM*	0.7	0.2	-6.4%	10µM*
O=C(CCNS(=O)(=O)c1ccccc1F)NC1CCCCCC1	.	0.1	.	?	.
O=C1COc2ccc(C(=O)CSc3nc4ccccc4c(=O)n3-c3ccc(Cl)c(Cl)c3)cc2N1	-29.2%	-7.8	0.2	-8.1%	6.0%
Oc1ccc(/C=N/Nc2cc(N3CCCC3)nc(N3CCCC3)n2)cc1O	-3.3%[10 µM]	-3.3	-36.8*	-10.3%	-13.0%
Cn1c(CCNC(=O)c2ccc(F)cc2)nc2ccccc21	-21.6%	10.8	-0.2	-10.9%	4.2%
CCc1nc(SCc2ccc(F)cc2)[nH]c(=O)c1C#N	?	-19.6	18.9	-15.8%	-19.0%
Cc1ccccc1NC(=S)NNC(=O)c1ccncc1	10µM*	-3.0	-1.1	-7.6%	-4.1%
Cc1cc(NC(=O)c2cccc(Cl)c2)n[nH]1	.	-1.4	.	?	.
CCOc1ccc(-n2ccnc2SCC(=O)Nc2nnc(CC)s2)cc1	10µM*	-8.2	-0.6	-5.1%	3.7%
CC(C(=O)Nc1ccc2c(c1)OCCO2)N1Cc2ccccc2C1=O (stereo not given)	10.9%	9.3	.	?	3.9%
O=C(Nc1ccc(Cl)c(Cl)c1)Nc1nnc(CC2=CCCCC2)s1	?	16.9	3.5	?	12.6µM*
CN1C=CC(=C2C=CN(C)C=C2)C=C1	3.8%	.	-5.0	.	-4.5%
CC(C)C[C@H](NC(=O)CNC(=O)[C@H](C)NC(=O)[C@H](CC(C)C)NC(=O)[C@H](CCCNC(=N)N)NC(=O)[C@H](Cc1cnc[nH]1)NC(=O)[C@@H](NC(=O)[C@@H](N)C(C)C)[C@@H](C)O)C(=O)N[C@@H](CC(C)C)C(=O)N[C@@H](CO)C(=O)N[C@@H](CCCNC(=N)N)C(=O)N[C@@H](CO)C(=O)NCC(=O)NCC(=O)N[C@H](C(=O)N[C@H](C(=O)N[C@@H](CCCCN)C(=O)N[C@@H](CC(N)=O)C(=O)N[C@@H](CC(N)=O)C(=O)N[C@@H](Cc1ccccc1)C(=O)N[C@H](C(=O)N1CCC[C@H]1C(=O)N[C@H](C(=O)N[C@@H](CC(N)=O)C(=O)N[C@H](C(=O)NCC(=O)N[C@@H](CO)C(=O)N[C@@H](CCCCN)C(=O)N[C@@H](C)C(=O)N[C@@H](Cc1ccccc1)C(N)=O)C(C)C)[C@@H](C)O)C(C)C)C(C)C)C(C)C	-8.7%	.	2.7	.	-4.4%
Cc1nn(-c2ccc(Cl)cc2)c(=O)c2ccccc12	6.7%	-8.2	0.4	?	13.3%[10 µM]
SMILES	RORgamma inh	TSHR antag	FBPA coupling cs	ELG1 DNA repair	Gal4-VP16 FLuc
c1ccc2c(c1)nc1n2CCN1CCN1CCCC1	5.0%	9.7	5.1	2.3%	-8.3%
COC(=O)N1CCC2(CCN(Cc3cc(C(F)(F)F)cc(C(F)(F)F)c3)CC2)CC1	6.2%	.	0.2	.	4.4%
CN(CC(=O)Nc1c(Cl)cccc1Cl)C(=O)c1cccn1C	4.7%	4.9	.	0.9%	0.5%
Cc1onc(-c2ccccc2)c1C(=O)Nc1ccc(S(=O)(=O)N2CCOCC2)cc1	-43.9%	-16.5	2.1	0.9%	1.8%
C=C1/C=C(\C)C(C)(O)CC(O)CC(=O)C(O)C(O)C(C)CC(C)OC(=O)/C(C)=C/CC/C=C/C(OC)C(O)CC(C)C1 (stereo not given)	.	-0.1	.	14.6µM*	.
O=C(Nc1cccc(S(=O)(=O)N2CCCCCC2)c1)c1cncc(Br)c1	.	-27.4	.	?	.
COc1cc(O)c(C(=O)c2ccccc2)cc1O	12.6µM*	.	-46.5*	.	?
CC1CCN(C(=O)c2ccc(S(=O)(=O)Cc3ccccc3F)c([N+](=O)[O-])c2)CC1	6.2%	-3.8	2.2	20.6µM*	-4.7%
O=C(/C=C/c1ccco1)NC(=S)Nc1ccccc1N1CCOCC1	2.82µM*	-7.8	-0.5	13.0%	8.91µM*
CC(C)CC(=O)Nc1ccc(C(=O)COC(=O)C2CC(=O)N(Cc3ccccc3)C2)cc1 (stereo not given)	.	6.7	.	6.6%	.
CN(C)C(=O)C1C2NC(=S)N(c3ccccc3)C1(C)Oc1ccccc12 (stereo not given)	-33.8%	1.9	-0.4	-1.5%	-3.6%
CC(=O)N/N=C/c1c(C)[nH]n(-c2ccccc2)c1=O	5.01µM*	7.6	-7.1	-4.4%	11.2µM*
COc1ccc(/C=N/NC(=O)c2cc(-c3ccccc3OC)nc3ccccc23)cc1COC(C)=O	9.7%	-12.7	9.6	?	8.2%
COC(=O)C1=C(C)N(Cc2ccccc2)[C@]23O[C@](C(=O)OC)(C(=O)N2C1c1ccccc1)C1CCCC(=O)C13 (stereo not given in full)	?	.	1.3	.	-1.3%[10 µM]
Cc1ccccc1NC(=S)/C(=C(\[O-])c1ccc(C)c([N+](=O)[O-])c1)[n+]1ccccc1	-11.7%[10 µM]	0.5	-1.9	0.2%	-3.9%
Cc1cccc(N2CCN(C(=O)CCC(=O)N3CC(C)Oc4ccccc43)CC2)c1C (stereo not given)	?	4.2	0.6	?	-0.5%
Cc1onc(-c2ccccc2)c1C(=O)NC(=S)Nc1sc2c(c1C#N)CCCC2	3.55µM*	-1.1	3.5	12.1%	-87.8%
Cc1ccc2c(c1)Oc1ccc([N+](=O)[O-])cc1C(=O)N2	-4.6%	3.8	-0.4	-0.4%	4.6%
CC(C)(C)c1ccc(NC(=O)c2ccsc2)cc1	-28.0%	-15.3	-20.7	?	7.94µM*
CCCCN(CC)CCNC(=O)CCC(=O)Nc1ccc2nc(N3CCN(C)CC3)cc(C)c2c1	?	-10.4	-33.6*	?	-9.1%[10 µM]
CCC1=NN2C(=N)/C(=C\c3cccn3-c3ccc(C)c(C)c3)C(=O)N=C2S1	28.2µM*	-5.7	11.7	18.3µM*	-8.9%
COc1ccc(CN2CCC(C(=O)Nc3ccc(Oc4cccnc4)cc3)CC2)c(C)c1C	-6.0%	-13.1	.	-15.8%	?
CCc1cc2c(=O)c(-c3nc4ccccc4n3C)c(COCC(=O)O)oc2cc1OC(=O)C(C)(C)C	4.47µM*	-8.1	5.1	-11.1%	-23.6%
CCOC(=O)CSc1ccc(-c2nc3ccccc3[nH]2)cn1	3.0%	-9.7	0.9	-0.2%	6.5%
S=c1[nH]nc(-c2ccccn2)n1/N=C/c1c(Cl)cccc1Cl	?	-3.3	-3.2	-1.0%	1.3%
